Inhibition data for 93 molecules are collected here from PubChem BioAssay AID602449 (Sanford-Burnham Center for Chemical Genomics, 2012).

The inhibition is the relative decrease from the control value, in per cent.

Out of some 360,000 compounds screened, about 5,000 (1.4%) were called active. The entries come from a sample that favours actives as a whole. Unmarked numbers belong to inactive results.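 Rule for the calls: active = inhibition of 50% or more, scaled per plate between neutral and stimulator controls; inactive = the rest.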

This experiment is described as follows: blockers of Ca2+-induced mitochondrial swelling – biochemical, isolated mouse mitochondria, absorbance, primary screen (AID 602449).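 Note: 0% = DMSO wells given calcium and 100% = 1 mM EGTA wells.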 The note with it: 30 min, at 10 µM, active compounds read high.
As for `Cc1ccc(C(=O)NC23CC4CC(CC(C4)C2)C3)c(Cl)c1`, the inhibition was -0.2%. `COCCN(C(=O)CCC(=O)Nc1nccs1)C(C(=O)NC(C)(C)C)c1ccc(Cl)cc1` (stereo not drawn): the inhibition was 0.1%. The value for `Fc1cc(F)c2nc(Nc3nc4c(F)cccc4s3)sc2c1` was 94.3% (active); that for `CCOC(=O)N1CCN(C(=O)c2nn(-c3ccc(C)cc3)c(=O)c3c2c2ccccc2n3C)CC1` was 11.3%; that for `COc1ccccc1NC(=O)CCSc1nnc(-c2ccc(O)cc2)o1` was -1.6%.

As for `Cc1ccc(OS(=O)Nc2cccc3nccnc23)cc1` (stereo not drawn), the inhibition was -0.1%. The value for `COc1ccc2sc(N(CCCN(C)C)C(=O)c3ccc(S(=O)(=O)N(C)C4CCCCC4)cc3)nc2c1` was 82.5% (active). `O=C(c1cccc(F)c1)N1CCN(c2ccc([N+](=O)[O-])c3cccnc23)CC1`: the inhibition was 0.3%.

As to `N=c1n(Cc2ccc(Cl)cc2)c2ccccc2n1CC(O)c1ccco1` (stereo not drawn), the inhibition is 83.7% (active). Take `Cc1nn(C)cc1CNC(=O)Nc1ccc(Cl)cc1`: the inhibition was 92.2% (active). In the case of `Nc1nnc(SCC(=O)NCC(=O)Nc2ccc(F)c(F)c2F)s1` it was -2.5%; in that of `O=C(Cn1nc(Cc2cccnc2)c2ccccc2c1=O)NCC1COc2ccccc2O1` (stereo not drawn), -1.9%; in that of `Cc1ccc2cc(CN(c3ccc(C)c(C)c3)S(C)(=O)=O)c(=O)[nH]c2c1`, -0.6%.

Take `O=C(c1cc(COc2c(F)cccc2F)on1)N1CCSCC1`: the inhibition was 2%. In the case of `Cc1nc2scc(-c3cccs3)c2c(=O)n1N` it was -3.1%.

With `CC(NC(=O)COC(=O)c1ccc2ccccc2n1)c1ccccc1` (stereo not drawn), the inhibition is -0.2%. The value for `Cc1ccc(-c2c[n+](=O)c3c(n2[O-])CCC3)cc1` was 0.3%; that for `O=C(NC(=O)c1cc(OCC(F)(F)F)ccc1OCC(F)(F)F)Nc1ccccc1` was 12.2%; that for `C[C@H]1CN([C@@H](C)CO)C(=O)CCCn2cc(nn2)CO[C@@H]1CN(C)S(=O)(=O)c1ccccc1C#N` was -0.4%. The value for `Oc1c(Cl)cc(Cl)c(Cl)c1Cc1c(O)c(Cl)cc(Cl)c1Cl` was 80.8% (active); that for `CCc1cc2c(NC(Cc3ccccc3)C(=O)O)ncnc2s1` (stereo not drawn) was 1.6%; that for `COc1ccc(S(=O)(=O)Nc2cccnc2)c(Cl)c1Cl` was 0.5%. The value for `Cc1cc(C)c2nc(NC(=O)C3CCCO3)sc2c1` (stereo not drawn) was -9.1%.

In the case of `O=C(CN(Cc1ccccc1)C(=O)c1ccc2c(c1)OCCO2)NCc1ccc2c(c1)OCO2`, the inhibition is -5.6%. The value for `O=C(CN1CCOCC1)N1CCCc2c1c(=O)oc1ccc(OCc3ccccc3)cc21` was 5.1%; that for `COc1ccc(OCC(O)CNC(=O)Nc2ccc(Cl)cc2)cc1` (stereo not drawn) was 6.8%.

On to `COc1ccc(CCNC(=O)COC(=O)Cc2cc(OC)c(OC)c(OC)c2)cc1`, for which the inhibition was 0%. In the case of `Cc1nc(-c2nnc(SCC(=O)Nc3cc(C(F)(F)F)cc(C(F)(F)F)c3)n2C)cs1` it was 4.6%; in that of `Cc1ccc(N(Cc2cc(=O)[nH]c3ccccc23)C(=O)CCl)cc1`, -0.5%; in that of `Cc1cc(C(=O)COC(=O)C2CC2)c(C)n1-c1ccc(F)cc1`, 0.2%.

For the molecule `CC1CCCC(C)N1C(=O)COC(=O)c1ccccc1C(=O)c1ccccc1` (stereo not drawn), the inhibition is -1.2%. The value for `Cn1nc(C(F)(F)F)c(C(=O)Nc2cccc(C(F)(F)F)c2)c1SCc1ccc(Cl)cc1` was 71.2% (active); that for `Cc1cc(C)n2nc(C(=O)OCC(=O)N(CCC#N)c3ccc(F)cc3)nc2n1` was -0.4%. The value for `COC(=O)Cc1ccc(NC(=S)NCc2ccco2)cc1` was -0.8%; that for `C=CCN(N=Nc1cccc([N+](=O)[O-])c1)c1cccc([N+](=O)[O-])c1` was 2.6%.

In the case of `COc1ccc(NS(=O)(=O)c2ccc(NC(=S)NC(=O)CC(C)C)cc2)cc1`, the inhibition was 0.5%. The value for `OC(COc1ccc(CN2CCSCC2)cc1)CN1CCCCC1` (stereo not drawn) was 1.1%. In the case of `CCN(c1ccccc1)S(=O)(=O)c1ccc(NC(=O)C(C)(C)C)cc1` it was -1.2%; in that of `CC[C@@H](C)[C@@H]1CN([C@@H](C)CN2CCC[C@H]2CN2C(N)=NC[C@H]2C(C)C)C(=N)N1CCc1ccc(Cl)c(Cl)c1`, -0.6%; in that of `COc1ccc(C(=O)OCC(=O)Nc2cccc(C(C)=O)c2)cc1OC`, -2%. As for `O=C(NCCCN1CCN(c2ccc(F)cc2)CC1)Nc1ccc([N+](=O)[O-])cc1`, the inhibition is 90.9% (active). The value for `Fc1cccc2ncnc(OCc3ccccc3)c12` was 0.3%; that for `Cc1ccc(-c2nc(COC(=O)c3c(C)noc3C)cs2)cc1` was 88.5% (active). With `COc1cc(NC(=O)c2[nH]cnc2C(N)=O)cc(C(=O)Nc2cccc(C(F)(F)F)c2)c1`, the inhibition was 0%.

As to `Cc1ccc(-c2ccc(=O)n(Cc3ccc(F)cc3Cl)n2)cc1`, the inhibition is 0%. The value for `COc1cc(OC)cc(/C(N)=N/O)c1` was 0.6%; that for `CC(=O)N1CCC(C(=O)Nc2nc(-c3ccccc3)ns2)CC1` was -2%; that for `CCOC(=O)c1ccc(NC(=S)N2CCCC2)cc1` was -9.2%. The value for `c1ccc2c(c1)C(=NC1CCCCC1)NC2=NC1CCCCC1` was 67.5% (active); that for `Cc1cccc(C(=O)OCC(=O)NC(C)C2CC3CCC2C3)c1O` (stereo not drawn) was 0.9%. Consider `COc1cccc(NC(=O)COc2cc(C)cc3oc(=O)cc(C)c23)c1`, for which the inhibition is 0.4%.

For the molecule `CC1(C(=O)O)CCC(C(=O)Nc2ccc(Cl)c(Cl)c2)C1(C)C` (stereo not drawn), the inhibition was 3.1%.

Turning to `COC(=O)CNC(c1ccccc1Cl)c1cc(Br)ccc1NC(=O)CCN1CCOCC1` (stereo not drawn), the inhibition was -1%. The value for `CCc1c(C)sc(NC(=O)c2cccs2)c1C(N)=O` was -0.6%; that for `COC(=O)c1ccccc1NC(=O)CN(Cc1ccc(Cl)cc1)S(C)(=O)=O` was 0.4%; that for `CCOC(=O)c1ccc(NC(=O)CS(=O)(=O)c2cn(CC)c3ccccc23)cc1` was 1%.

As to `Cc1ccnc(NC(=O)CCC(=O)N(CC(=O)NCc2ccccc2)Cc2ccco2)c1`, the inhibition was -0.3%.

As to `Cc1cccnc1NC(=O)Cn1c(=O)oc2ccccc21`, the inhibition was -0.1%.

As to `C[C@H](CO)N1C[C@H](C)[C@@H](CN(C)C(=O)NC2CCCCC2)Oc2ccc(NC(=O)c3ccncc3)cc2C1=O`, the inhibition is -0.8%. In the case of `CCOC(=O)c1ccccc1NC(=O)CSc1nc2c(sc(=S)n2CC)c(=O)[nH]1` it was 5.4%. In the case of `Cc1ccoc1C(=O)Nc1cccc(Oc2ccccc2)c1`, the inhibition is -0.1%. The value for `COc1ccc(NC(=S)Nc2ccc(S(N)(=O)=O)cc2)c(C)c1` was -2.1%.

For the molecule `Cn1c(=O)c(C(=O)Nc2ncccn2)c(O)c2ccccc21`, the inhibition was -1.3%. In the case of `CCCCCOC(=O)NCCOC(=O)Nc1ccc(C(=O)OCC)cc1` it was 62.1% (active). The value for `O=C(CN1CCCCCC1)Nc1ccc(S(=O)(=O)N2CCCCC2)cc1` was 0.7%; that for `O=C(NC(=S)NC1CCS(=O)(=O)C1)c1cccc([N+](=O)[O-])c1` (stereo not drawn) was -0.7%; that for `Cc1nccn1CCC1CCCCN1C(=O)CCc1nnc(-c2ccsc2)o1` (stereo not drawn) was -1.2%.

Regarding `CN(c1cccc(NC(=O)c2ccc(CN3CCc4ccccc4C3)cc2)c1)S(C)(=O)=O`, the inhibition was 0%. In the case of `COc1ccc(C)cc1Nc1n[n+](-c2ccccc2)c(-c2cccc(Cl)c2Cl)s1` it was 1.4%. Regarding `Cc1cc2ncn(CCCCOc3ccccc3)c2cc1C`, the inhibition is 77.9% (active). Regarding `COc1cccc(C(O)c2ncc(-c3ccc4ccccc4c3)[nH]2)c1` (stereo not drawn), the inhibition was -0.1%. Turning to `O=C(NNC(=S)NC1CCCCC1)c1ccccc1Cl`, the inhibition was 0.2%. In the case of `CC(Nc1ccccc1)c1cccnc1` (stereo not drawn) it was -1.4%; in that of `CCCC1CC(C)(C(=O)Cn2[nH]c(=O)ccc2=O)OC1=O` (stereo not drawn), -1.2%; in that of `CS(=O)(=O)c1sc(C(=O)NC(=S)Nc2ccc(OC(F)(F)F)cc2)c2c1C=CCC2`, 53.1% (active).

For `CCCCC(=O)NNC(=S)NC(=O)C(c1ccccc1)c1ccccc1`, the inhibition was 69.1% (active). The value for `Cc1ccc(-c2nc(C)sc2CC(=O)OCC(=O)Nc2c(F)cccc2F)cc1` was 0.8%; that for `Cc1ccc(C)c(NC(=S)NCC(c2cccnc2)N2CCOCC2)c1` (stereo not drawn) was -1.7%; that for `O=C(c1cccc(N2CCCC2=O)c1)N1CCOCC1` was -0.5%.

On to `Cc1cccc(-c2nc3ccc(C(=O)NCCN4CCN(C)CC4)cc3nc2-c2cccc(C)c2)c1`, for which the inhibition was 55.9% (active). As for `N#C/C(=C\c1cccnc1)C(=O)Nc1ccc(SC(F)F)cc1`, the inhibition was 7.2%. In the case of `COc1ccc(CNc2nccs2)cc1` it was 0.7%; in that of `CN(C)CC/C=C1\c2ccccc2CSc2ccccc21`, 2.3%; in that of `Cc1nc2ccccc2cc1OCc1ccc(F)cc1`, 97.1% (active). In the case of `CC(=O)Nc1ccc(CC#N)cc1` it was 2.1%.

Regarding `COc1cccc(NC(=O)CN(C)C(=O)CSCc2nc3scc(-c4cccs4)c3c(=O)[nH]2)c1`, the inhibition was -0.9%. The value for `COc1ccc(CC(=O)Nc2nc(-c3ccc(F)c(F)c3)cs2)cc1OC` was 108% (active); that for `O=C(Nc1ccccc1Cc1ccccc1)c1ccc2c(c1)SC1=NS(=O)(=O)CCN12` was 1.9%; that for `CC(=O)c1c(C)[nH]c(C(=O)OCC(=O)Nc2c(C)cccc2C)c1C` was 1.5%.

Turning to `CC(C)CC(=O)N/C(N)=N/c1nc2ccccc2s1`, the inhibition is 81.8% (active).

For `CC(=O)N1c2ccc(S(=O)(=O)N3CCCC(C(=O)Nc4ccc(C)cc4C)C3)cc2CC1C` (stereo not drawn), the inhibition was 0.4%. The value for `O=[N+]([O-])c1cc(Cl)cc(/C=N/NC(=S)Nc2cc(S(=O)(=O)N3CCOCC3)ccc2Cl)c1O` was 76.5% (active); that for `CSCC[C@H](NC(=O)N1CCn2c1nc1ccccc12)C(=O)NCc1ccc2c(c1)OCO2` was -2.6%.
